This is part of a sample that, as a whole, favours compounds with a hit. Of some 79,000 tested, about 15% had one in any assay. Unmarked numbers belong to inactive results. Active and inactive are the calls of the source. Cut-off read from the data, not from the text of the source: active = growth inhibition above about 70%; inactive = the rest.

This assay can be described thus: NCI Yeast Anticancer Drug Screen. Data for the rad50EPP+ strain (AID 151).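 Note: 0% = growth of vehicle-treated control cultures.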 The conditions noted are these: S. cerevisiae rad50 mutant strain, at 33.0 µM, active compounds read high. A digest of the protocol: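 Read-out is yeast growth inhibition relative to vehicle; cells used were the rad50EPP+ strain.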
With `C/C(=N\NC(=S)SCc1ccccc1)c1ccccn1`, the growth inhibition was 95% (active).
As for `CC[C@@]1(O)C(=O)OCc2c1cc1n(c2=O)Cc2cc3c(N)cccc3nc2-1`, the figure is 54%; as for `CN(C)c1ccc(Sc2ccc3nc(N)nc(N)c3c2)cc1`, 30%; as for `CC(=O)OCCOCNC(=S)N/N=C(\C)c1cnccn1`, 0%.
As for `COc1ccc(C2c3cc4c(cc3OC(C)(O)C2C)OCO4)c(OC)c1` (centres undefined), the figure is 7%; as for `COc1cc(C2SCC(=O)N2c2ccc(-c3ccc(-n4c(-c5ccccc5)nc5ccccc5c4=O)cc3)cc2)cc(OC)c1OC` (centres undefined), 4%.
In the case of `COc1ccc(Br)c(C(=O)Sc2nnnn2-c2cccc(Cl)c2)c1`, the growth inhibition is 65%.
The result for `O=C(NNc1ccnc2cc(Cl)ccc12)/C(=C\c1ccccc1Cl)NC(=O)c1ccccc1` reads 95% (active); that for `CSC(=S)Nc1cccc(C)n1`, -24%; that for `O=C(/C=C\c1ccc(Cl)cc1Cl)c1cccs1`, 55%.
The result for `COc1ccc(-c2cn(-c3ccc(I)cc3)c3ncnc(N)c23)cc1` reads 8%; that for `CN(C)c1ccc(C(C#N)=C(C#N)C#N)cc1`, 15%; that for `COc1cc(/C=C2\CCc3ccccc3C2=O)cc(OC)c1OC`, 30%.
Turning to `CC(C)/C(Cl)=N\OC(=O)Nc1cccc(Cl)c1`, the growth inhibition was 2%.
As for `CC1(C)[C@@H]2CC[C@]1(C)[C@H](OC(=O)CSC#N)C2`, the figure is 24%.
As for `NNC(=O)CCc1ccc2ccc3ccccc3c2c1`, the figure is 34%; as for `COc1ccc(/C(C)=N/OC(=O)c2c(-c3ccccc3Cl)noc2C)cc1CN1CCOCC1`, -32%; as for `C=CC(C)(O)CCC1C(=C)C(O)CC2C(C)(C)CCCC12C` (centres undefined), 0%.
The result for `S=C(Nc1ccc(Cl)c(Cl)c1)SCc1ccc2c(c1)OCO2` reads 99% (active).
In the case of `COc1cc(C2C3=C(COC3=O)Oc3cc4c(cc32)OCO4)ccc1O` (centres undefined), the growth inhibition was 4%.
The result for `S=C(Nc1ccc(Cl)cc1)SC1CCCCC1` reads 98% (active).
The result for `Nc1nc(-c2cccnc2)cc(-c2cc(-c3cccnc3)nc(N)n2)n1` reads 0%; that for `COC1=CC(=O)C2C(C1=O)C(c1ccc(Cl)cc1)[C@@H]2C` (some centres undefined), 98% (active).
As to `c1ccc(-c2nc3cccnc3s2)cc1`, the growth inhibition was 19%.
The result for `O=[N+]([O-])c1cc(CCl)ccc1CCl` reads 97% (active); that for `COc1ccc(/C=C2\SC(=S)N(/C=C/c3nc4ccccc4[nH]c3=O)C2=O)cc1OC`, 50%.
As for `CCCN(CCC)CC(O)c1cc(-c2ccc(Cl)cc2)nc2c(C)c(Cl)ccc12` (centres undefined), the figure is 96% (active); as for `O=C(Nc1ccccc1)OCCc1ccc(Cl)c(Cl)c1`, 29%; as for `CC(O)C(O)C(O)C(/C=N\Nc1ccccc1)=N/Nc1ccccc1` (centres undefined), 50%.
The result for `C#CCCCc1ccccc1` reads 23%.
In the case of `CC(=O)Cc1ccc[cH-]1.[Fe+2].c1cc[cH-]c1`, the growth inhibition was 15%.
As for `Cc1cc(I)ccc1N`, the figure is 20%.
The result for `FC(F)(F)c1cc(NC(=S)N2c3ccccc3-n3cccc3C2c2cccnc2)cc(C(F)(F)F)c1` (centres undefined) reads 42%.
As for `CC(C)(CN1CCCCC1)C(=O)CC(SCCS(=O)(=O)O)c1ccc(Br)cc1` (centres undefined), the figure is 0%; as for `C[Si](C)(C)CNC(=O)OCc1ccccc1`, 21%.
`CC(C(=O)N1C(=O)N(C(=O)[C@H](C)C(O)c2ccccc2)[C@H](c2ccccc2)[C@H]1c1ccccc1)[C@@H](O)c1ccccc1` (some centres undefined): the growth inhibition is -3%.
Consider `Oc1cccc2c(Cl)ccnc12`, for which the growth inhibition was 97% (active).
The result for `O=C1C=CC(=C(c2ccccc2)c2ccccc2)c2ccccc21` reads 15%; that for `S=C(S)NN1CCOCC1`, 84% (active).

(Values after PubChem BioAssay (NCI).)
